Drawing on PubChem BioAssay AID1347150 (National Center for Advancing Translational Sciences (NCATS), 2019), this text covers outcome for 21 compounds.

Results filed as inconclusive are left out. Activity calls are given as the source filed them. Calls come from the whole dose curve; as a rule, active = well fitted curve in the direction sought with a large enough effect; inconclusive = small, poorly fitted or top-dose-only effect, or another doubt; inactive = no such curve, though single readings can be large or run the other way.

This assay has as its system Zika virus NS2B-NS3 protease (linked). The experiment in a line: Optimization screen NINDS AMC qHTS for Zika virus inhibitors: Linked NS2B-NS3 protease assay. As to conditions: recombinant linked NS2B-NS3 protease, AMC fluorogenic substrate; series mostly up to 52.5 µM. The text has this:
Avindra Nath, Ph.D., National Institute of Neurological Disorders and Stroke (NINDS), Bethesda, MD
Radhakrishnan Padmanabhan, Ph.D., Georgetown University (GU), Washington D.C.
Zika Virus causes congenital defects, including microcephaly and is associated with Guillain-Barre syndrome, eningoencephalitis and myelitis in infected adult. […] Using a target-based approach, we hope to establish a screening paradigm to uncover novel, cell-active NS2B-NS3 protease (Zika Virus) specific inhibitors from NCATS' collection of small molecules using qHTS.
Four assay panel was created to identify potential Zika Virus inhibitors. Namely, (1) GU unlinked NS2B-NS3 AMC tagged protease qHTS, (2) GU unlinked NS2B-NS3 Rhodamine tagged protease qHTS, (3) NINDS linked NS2B-NS3 AMC tagged protease qHTS, (4) NINDS linked NS2B-NS3 Rhodamine tagged protease qHTS. Active compounds were re-acquired and re-screened to confirm inhibition. Inhibitors were further screened against various confirmatory and counterscreens in dose response format.
Early Translation Branch (ETB)
National Center for Advancing Translational Sciences (NCATS), Rockville, MD
National Institute of Health (NIH), Bethesda, Maryland
For the linked assay, Nath lab (NINDS) provided the purified linked NS2B-NS3 protease which is consists of hydrophilic domain of NS2B linked to the NS3 protease domain by a flexible (-GGGGSGGGG-) linker. Control compound aprotinin is obtained from Thermo Scientific (#78432; Waltham, Massachusetts). NS2B-NS3 AMC substrate (Bz-Nle-Lys-Arg-Arg-AMC; Nle-KRR-AMC) purchased from Bachem (#I-1995; Torrance, CA). Ac-VKTGKR-AMC purchased from Genscript or Bachem, Ac-FAAGKR-AMC purchased from Genscript, Ac-GLVKRR-AMC purchased from Genscript, Ac-LKKR-AMC purchased from Genscript.
NINDS AMC linked NS2B-NS3 protease qHTS protocol:
Briefly, 3 microL of Zika virus linked NS2B-NS3 protease (1 nM for linked final concentration), in assay buffer (10 mM Tris-HCl pH 8.0 with 0.01% Tween 20) was dispensed into a 1,536-well solid-bottom black plate (Greiner Bio One, Monroe, NC). Twenty-three nL of compounds (final concentration range 7.28 nM to 114 microM) or control Aprotinin (final concentration range 3.47 nM to 114 microM) were transferred via Wako Pin-tool (Wako Automation, Richmond, VA). Samples were incubated (room temperature, protected from light) for 15 minutes followed by a 1 microL AMC substrate addition of (final concentration of 10 microM; Km = 18.3 µM). Plates were then read immediately on a ViewLux High-throughput CCD imager (PerkinElmer, Waltham, MA) equipped with standard UV fluorescence optics (340(30) nm excitation, 450(20) nm emission) then incubated (room temperature, protected from light) for 15 minutes (~20% conversion). The change in fluorescence intensity over the 15-minute reaction period was normalized against no-inhibitor and no-enzyme controls and the resulting percent inhibition data were fitted to a 4-parameter Hill equation. Aprotinin was used as the intraplate control.
(In general: qHTS replaces the single test concentration by a dilution series.)
Regarding `CO[C@H]1[C@@H](O)CC(OC2[C@@H](O)CC(OC3[C@@H](O)C[C@H](OC4CC[C@@]5(C)C(CCC6C5CC(O)[C@]5(C)[C@H](C7=CC(=O)OC7)CCC65O)C4)O[C@@H]3C)O[C@@H]2C)O[C@@H]1C` (stereo partly specified), the outcome was inactive.

Turning to `C[C@@H]1O[C@@H](O[C@H]2C[C@@H](O)[C@]3(CO)[C@H]4[C@H](O)C[C@]5(C)[C@@H](C6=CC(=O)OC6)CC[C@]5(O)[C@@H]4CC[C@]3(O)C2)[C@H](O)[C@H](O)[C@H]1O`, the outcome was inactive.

`C=CCN1CCC2(C)c3cc(O)ccc3CC1C2C` (stereo unspecified): the outcome was inactive.

In the case of `C[C@H]1O[C@@H](O[C@H]2[C@@H](O)C[C@H](O[C@H]3[C@@H](O)C[C@H](O[C@H]4CC[C@@]5(C)[C@H](CC[C@@H]6[C@@H]5CC[C@]5(C)[C@@H](C7=CC(=O)OC7)CC[C@]65O)C4)O[C@@H]3C)O[C@@H]2C)C[C@H](O)[C@@H]1O`, the result was inactive.

Regarding `CC[C@H](C)[C@H]1O[C@]2(C=C[C@@H]1C)C[C@@H]1C[C@@H](C/C=C(\C)[C@@H](O[C@H]3C[C@H](OC)[C@@H](O[C@H]4C[C@H](OC)[C@@H](O)[C@H](C)O4)[C@H](C)O3)[C@@H](C)/C=C/C=C3\CO[C@@H]4[C@H](O)C(C)=C[C@@H](C(=O)O1)[C@]34O)O2`, the outcome was inactive.

Regarding `C[C@@H]1[C@@H]2Cc3ccc(O)cc3[C@@]1(C)CCN2CCc1ccccc1`, the outcome was inactive.

In the case of `C=CCN1CCC2(C)c3cc(O)ccc3C[C@H]1[C@H]2C`, the result was inactive.

Turning to `CC(C)=CCN1CC[C@@]2(C)c3cc(O)ccc3C[C@@H]1[C@@H]2C`, the result was inactive.

Turning to `C[C@H]1O[C@@H](O[C@H]2[C@@H](O)C[C@@H](O[C@H]3[C@@H](O)C[C@H](O[C@H]4CC[C@@]5(C)[C@H](CC[C@@H]6[C@@H]5CC[C@]5(C)[C@@H](C7=CC(=O)OC7)CC[C@]65O)C4)O[C@@H]3C)O[C@@H]2C)C[C@H](O)[C@@H]1O`, the result was inactive.

Regarding `C=CCN1CC[C@]23CCCCC2[C@H]1Cc1ccc(O)cc13` (stereo partly specified), the result was inactive.

On to `C[C@@H]1O[C@@H](O[C@H]2C[C@@H](O)[C@]3(CO)C4C(CC[C@]3(O)C2)[C@@]2(O)CC[C@H](C3=CC(=O)OC3)[C@@]2(C)C[C@H]4O)[C@H](O)[C@H](O)[C@H]1O` (stereo partly specified), for which the outcome was inactive.

`COC1C(O)C(C)O[C@@H](OC2CC[C@@]3(C)C4CC[C@]5(C)C(C6=CC(=O)OC6)CC[C@@]5(O)C4CC[C@@H]3C2)C1O` (stereo partly specified): the outcome was inactive.

Consider `C[C@@H]1[C@@H]2Cc3ccc(O)cc3[C@@]1(C)CCN2CC1CC1`, for which the outcome was inactive.

Turning to `C[C@H]1O[C@@H](O[C@H]2[C@@H](O)C[C@H](O[C@H]3[C@@H](O)C[C@H](O[C@H]4CC[C@]5(C)C6CC[C@]7(C)[C@@H](C8=CC(=O)OC8)CC[C@]7(O)C6CC[C@@H]5C4)O[C@@H]3C)O[C@@H]2C)C[C@H](O)[C@@H]1O` (stereo partly specified), the result was inactive.

`Cc1ccc2c(c1)[C@]13CCCC[C@@H]1[C@H](C2)N(C)CC3`: the outcome was inactive.

Take `C[C@H]1[C@H]2Cc3ccc(O)cc3[C@]1(C)CCN2CCc1ccccc1`: the outcome was inactive.

Take `CN1CC[C@@]23CCCC[C@@H]2[C@@H]1Cc1ccc(O)cc13`: the outcome was inactive.

`CC1O[C@@H](O[C@@H]2C(O)C[C@H](O[C@@H]3C(O)C[C@@H](OC4CC[C@@]5(C)C6CC[C@]7(C)C(C8=CC(=O)OC8)CC[C@@]7(O)C6CC[C@@H]5C4)OC3C)OC2C)CC(O)[C@H]1O` (stereo partly specified): the result was inactive.

For the compound `CC(C)OC(=O)Nc1ccccc1`, the result was inactive.

On to `CN1CC[C@@]23CCCCC2C1Cc1ccc(O)cc13` (stereo partly specified), for which the result was inactive.

For the compound `CC1OC(O[C@H]2C[C@@H](O)[C@]3(CO)[C@H]4[C@H](O)C[C@]5(C)[C@@H](C6=CC(=O)OC6)CC[C@]5(O)[C@@H]4CC[C@]3(O)C2)C(O)C(O)C1O` (stereo partly specified), the outcome was inactive.
